Experimental findings from publication PMC7862700, “An all-to-all approach to the identification of sequence-specific readers for epigenetic DNA modifications on cytosine” are described below.

Assay in all cases: DAPPL (digital affinity profiling via proximity ligation, sequencing); 10 mM Tris-HCl pH 7.5, 50 mM NaCl, 1 mM DTT, 4% glycerol, room temperature, 30 min; GST-TFs on glutathione beads, 16-mer random dsDNA library, 0.1% formaldehyde crosslink after washing; high values mean tight binding
Holding throughout (settings): protein: recombinant; tags: N-terminal GST; dsDNA, one strand shown

For test [1], the target named is T1, ERF (Homo sapiens, UniProt P50548 1-548).
T1 sequence: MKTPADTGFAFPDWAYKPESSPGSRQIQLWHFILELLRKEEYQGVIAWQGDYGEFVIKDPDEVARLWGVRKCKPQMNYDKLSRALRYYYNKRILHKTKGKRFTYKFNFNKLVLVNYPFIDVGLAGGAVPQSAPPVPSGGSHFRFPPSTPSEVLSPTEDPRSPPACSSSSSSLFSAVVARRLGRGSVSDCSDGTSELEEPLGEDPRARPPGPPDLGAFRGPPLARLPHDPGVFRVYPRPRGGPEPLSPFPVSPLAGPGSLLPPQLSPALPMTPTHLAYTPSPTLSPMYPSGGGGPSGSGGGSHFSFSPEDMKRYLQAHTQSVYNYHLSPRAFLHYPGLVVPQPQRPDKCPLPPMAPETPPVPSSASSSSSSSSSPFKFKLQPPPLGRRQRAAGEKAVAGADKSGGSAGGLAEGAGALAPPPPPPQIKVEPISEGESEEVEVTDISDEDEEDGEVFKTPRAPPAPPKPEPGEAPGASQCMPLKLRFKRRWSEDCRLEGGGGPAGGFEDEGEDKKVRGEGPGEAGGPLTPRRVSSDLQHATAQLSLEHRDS
A digest of the protocol: (§1)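 Human transcription factors carrying a GST fusion were produced in yeast, bound to glutathione beads, tagged with DNA barcodes and pooled together with a tag-only sample. Each pool was held with 200 nmole of a random double-stranded 16-mer DNA library in Tris/NaCl/DTT/glycerol buffer for 30 min at room temperature, then washed, crosslinked in 0.1% formaldehyde, proximity-ligated with BsaI/T4 ligase (1 h, 37 °C), PCR-amplified and sequenced on an Illumina NextSeq500. Binding signal is the read frequency of each hexamer for a given factor divided by its frequency in the tag-only sample.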

Test [2] addresses T2, ETV3L (Homo sapiens, UniProt Q6ZN32 1-361).
T2 sequence: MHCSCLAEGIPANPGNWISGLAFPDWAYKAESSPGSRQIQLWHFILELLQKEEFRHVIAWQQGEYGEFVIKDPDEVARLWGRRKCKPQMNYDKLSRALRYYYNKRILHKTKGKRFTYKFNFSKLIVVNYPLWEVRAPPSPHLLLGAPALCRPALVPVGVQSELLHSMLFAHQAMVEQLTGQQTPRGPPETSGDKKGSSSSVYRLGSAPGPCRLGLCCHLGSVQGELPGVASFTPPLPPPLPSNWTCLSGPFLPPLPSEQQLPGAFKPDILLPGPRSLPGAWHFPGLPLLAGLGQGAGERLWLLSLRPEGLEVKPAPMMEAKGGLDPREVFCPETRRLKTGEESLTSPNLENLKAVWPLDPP
A digest of the protocol:
as §1

The target in test [3] is T3, ETS2 (Homo sapiens, UniProt P15036 1-469).
T3 sequence: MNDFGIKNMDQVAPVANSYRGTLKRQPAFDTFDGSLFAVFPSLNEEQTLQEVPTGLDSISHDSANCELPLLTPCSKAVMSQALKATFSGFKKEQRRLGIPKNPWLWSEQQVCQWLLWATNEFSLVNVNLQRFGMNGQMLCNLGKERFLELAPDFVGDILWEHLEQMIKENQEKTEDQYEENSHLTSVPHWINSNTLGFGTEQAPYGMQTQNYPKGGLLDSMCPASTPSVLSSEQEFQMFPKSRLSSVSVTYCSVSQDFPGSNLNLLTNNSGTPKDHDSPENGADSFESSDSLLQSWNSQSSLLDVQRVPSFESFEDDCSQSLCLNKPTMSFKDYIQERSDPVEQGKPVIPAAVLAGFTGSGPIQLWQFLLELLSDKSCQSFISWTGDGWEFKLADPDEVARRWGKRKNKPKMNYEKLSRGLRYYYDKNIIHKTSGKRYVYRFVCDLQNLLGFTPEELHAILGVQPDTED
A digest of the protocol:
as §1

For test [4], the target named is T4, SPDEF (Homo sapiens, UniProt O95238 1-335).
T4 sequence: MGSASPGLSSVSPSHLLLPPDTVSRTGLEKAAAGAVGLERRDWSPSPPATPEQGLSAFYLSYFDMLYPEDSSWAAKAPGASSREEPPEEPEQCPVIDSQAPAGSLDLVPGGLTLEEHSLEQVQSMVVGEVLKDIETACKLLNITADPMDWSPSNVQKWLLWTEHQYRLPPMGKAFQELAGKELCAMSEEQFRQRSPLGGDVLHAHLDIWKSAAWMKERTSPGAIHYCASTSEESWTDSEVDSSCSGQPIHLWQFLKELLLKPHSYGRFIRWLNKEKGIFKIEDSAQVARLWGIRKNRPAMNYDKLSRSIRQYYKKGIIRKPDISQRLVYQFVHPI
A digest of the protocol:
as §1

The target in test [5] is T5, ETV7 (Homo sapiens, UniProt Q9Y603 1-341).
T5 sequence: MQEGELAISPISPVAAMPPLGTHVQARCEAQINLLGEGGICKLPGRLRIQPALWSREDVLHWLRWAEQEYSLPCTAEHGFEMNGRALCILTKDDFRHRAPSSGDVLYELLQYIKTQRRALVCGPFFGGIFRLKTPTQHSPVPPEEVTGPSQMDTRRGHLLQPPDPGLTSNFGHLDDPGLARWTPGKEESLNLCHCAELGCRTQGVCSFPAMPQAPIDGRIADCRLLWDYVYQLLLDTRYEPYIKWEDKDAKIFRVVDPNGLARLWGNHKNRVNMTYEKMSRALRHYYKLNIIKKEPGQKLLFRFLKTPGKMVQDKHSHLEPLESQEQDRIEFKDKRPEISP
A digest of the protocol:
as §1

For test [6], the target named is T6, ELF5 (Homo sapiens, UniProt Q9UKW6-2 1-255).
T6 sequence: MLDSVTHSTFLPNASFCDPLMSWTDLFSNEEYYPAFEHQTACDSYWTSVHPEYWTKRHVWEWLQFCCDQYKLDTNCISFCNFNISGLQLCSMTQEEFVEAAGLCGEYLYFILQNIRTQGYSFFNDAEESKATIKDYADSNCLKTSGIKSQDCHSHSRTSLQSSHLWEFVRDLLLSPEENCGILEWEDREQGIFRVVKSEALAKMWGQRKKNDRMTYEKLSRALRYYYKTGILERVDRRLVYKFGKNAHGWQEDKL
A digest of the protocol: as §1

The target of test [7] is T7, ETV3 (Homo sapiens, UniProt P41162-2 1-143).
T7 sequence: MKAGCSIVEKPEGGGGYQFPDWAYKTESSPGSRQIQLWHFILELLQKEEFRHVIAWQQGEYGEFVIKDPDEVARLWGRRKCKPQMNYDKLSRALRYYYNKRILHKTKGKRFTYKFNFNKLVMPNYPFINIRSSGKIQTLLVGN
A digest of the protocol: as §1

Test [8] concerns the target ETV6 (Homo sapiens, UniProt P41212 1-452). A digest of the protocol:
as §1

Chain of ETV6 (P41212 whole entry): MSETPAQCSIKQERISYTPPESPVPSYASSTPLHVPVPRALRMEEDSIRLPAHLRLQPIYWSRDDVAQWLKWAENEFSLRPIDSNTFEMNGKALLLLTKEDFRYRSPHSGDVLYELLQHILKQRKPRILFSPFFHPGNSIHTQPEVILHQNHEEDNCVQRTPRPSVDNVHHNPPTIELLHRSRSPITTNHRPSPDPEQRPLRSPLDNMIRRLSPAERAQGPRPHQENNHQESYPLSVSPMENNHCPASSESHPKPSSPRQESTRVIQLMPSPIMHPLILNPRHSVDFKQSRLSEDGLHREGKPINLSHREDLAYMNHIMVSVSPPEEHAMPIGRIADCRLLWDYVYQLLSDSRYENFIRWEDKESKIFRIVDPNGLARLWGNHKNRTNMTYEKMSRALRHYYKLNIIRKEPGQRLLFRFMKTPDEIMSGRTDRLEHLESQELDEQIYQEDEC

As for ACTAAG, the binding signal was 1.04 fold enrichment (6-mer frequency, TF over GST control) in test [1]; 1.12 fold enrichment (6-mer frequency, TF over GST control) in test [2]; 1.11 fold enrichment (6-mer frequency, TF over GST control) in test [3]; 1.16 fold enrichment (6-mer frequency, TF over GST control) in test [4]; 1.14 fold enrichment (6-mer frequency, TF over GST control) in test [5]; 1.12 fold enrichment (6-mer frequency, TF over GST control) in test [6]. For the same sequence, the binding signal is 1.09 fold enrichment (6-mer frequency, TF over GST control) in test [7] and 1.2 fold enrichment (6-mer frequency, TF over GST control) in test [8].
Consider GCTCAT, for which the binding signal in test [1] was 1.31 fold enrichment (6-mer frequency, TF over GST control); in test [2] it was 1.19 fold enrichment (6-mer frequency, TF over GST control); in test [3], 1.26 fold enrichment (6-mer frequency, TF over GST control); in test [4], 1.12 fold enrichment (6-mer frequency, TF over GST control); in test [5], 1.23 fold enrichment (6-mer frequency, TF over GST control); in test [6], 1.19 fold enrichment (6-mer frequency, TF over GST control). In addition, the binding signal was 1.15 fold enrichment (6-mer frequency, TF over GST control) in test [7] and 1.21 fold enrichment (6-mer frequency, TF over GST control) in test [8].
In the case of GCTGAA, the binding signal is 1.16 fold enrichment (6-mer frequency, TF over GST control) in test [1]; 1.13 fold enrichment (6-mer frequency, TF over GST control) in test [2]; 1.16 fold enrichment (6-mer frequency, TF over GST control) in test [3]; 1.17 fold enrichment (6-mer frequency, TF over GST control) in test [4]; 1.08 fold enrichment (6-mer frequency, TF over GST control) in test [5]; 1 fold enrichment (6-mer frequency, TF over GST control) in test [6]. Also, the binding signal in test [7] was 1.1 fold enrichment (6-mer frequency, TF over GST control); in test [8] it was 1.09 fold enrichment (6-mer frequency, TF over GST control).
Regarding TTGACC, the binding signal in test [1] is 1.45 fold enrichment (6-mer frequency, TF over GST control); in test [2], 1.46 fold enrichment (6-mer frequency, TF over GST control); in test [3] it was 1.4 fold enrichment (6-mer frequency, TF over GST control); in test [4], 1.52 fold enrichment (6-mer frequency, TF over GST control); in test [5] it was 1.35 fold enrichment (6-mer frequency, TF over GST control); in test [6] it was 1.37 fold enrichment (6-mer frequency, TF over GST control). In addition, the binding signal in test [7] is 1.44 fold enrichment (6-mer frequency, TF over GST control); in test [8], 1.41 fold enrichment (6-mer frequency, TF over GST control).
For the sequence CTCACC, the binding signal in test [1] is 1.33 fold enrichment (6-mer frequency, TF over GST control); in test [2], 1.16 fold enrichment (6-mer frequency, TF over GST control); in test [3], 1.11 fold enrichment (6-mer frequency, TF over GST control); in test [4], 1.12 fold enrichment (6-mer frequency, TF over GST control); in test [5], 1.06 fold enrichment (6-mer frequency, TF over GST control); in test [6], 1.15 fold enrichment (6-mer frequency, TF over GST control). The binding signal in test [7] was 1.14 fold enrichment (6-mer frequency, TF over GST control); in test [8] it was 1.08 fold enrichment (6-mer frequency, TF over GST control).
Turning to ACACAT, the binding signal in test [1] was 1.29 fold enrichment (6-mer frequency, TF over GST control); in test [2] it was 1.23 fold enrichment (6-mer frequency, TF over GST control); in test [3], 1.27 fold enrichment (6-mer frequency, TF over GST control); in test [4], 1.31 fold enrichment (6-mer frequency, TF over GST control); in test [5], 1.27 fold enrichment (6-mer frequency, TF over GST control); in test [6], 1.23 fold enrichment (6-mer frequency, TF over GST control). Moreover, the binding signal in test [7] is 1.2 fold enrichment (6-mer frequency, TF over GST control); in test [8] it was 1.22 fold enrichment (6-mer frequency, TF over GST control).
Turning to TAAAGA, the binding signal in test [1] was 1.23 fold enrichment (6-mer frequency, TF over GST control); in test [2], 1.12 fold enrichment (6-mer frequency, TF over GST control); in test [3], 1.08 fold enrichment (6-mer frequency, TF over GST control); in test [4], 1.04 fold enrichment (6-mer frequency, TF over GST control); in test [5], 1.08 fold enrichment (6-mer frequency, TF over GST control); in test [6], 1.05 fold enrichment (6-mer frequency, TF over GST control). The binding signal was 1.08 fold enrichment (6-mer frequency, TF over GST control) in test [7] and 1.06 fold enrichment (6-mer frequency, TF over GST control) in test [8].
